Source: PubChem BioAssay AID2585 (National Center for Advancing Translational Sciences (NCATS), 2010)
This is one part of the list. Inconclusive results are not listed. Active and inactive are the calls of the source. The call rests on the fitted dose curve; in most records, active means well fitted inhibition curve with a large enough effect; inconclusive means small, poorly fitted or top-dose-only effect; inactive means no such curve, though single readings can be large or run the other way.

Biological target: RecQ-like DNA helicase BLM (Homo sapiens) (UniProt P54132)
Assay: qHTS Confirmation Assay for Inhibitors of Bloom's syndrome helicase (BLM); further: nearly all actives have a fitted effect of over 45% in size
Settings: BLM DNA unwinding, fluorescence quenching, biochemical
Excerpt: Survival of cells and the faithful propagation of the genome depend on elaborate mechanisms of detecting and repairing DNA damage. Treatment of advanced cancer relies on radiation therapy or chemotherapy, which kill cancer cells by causing extensive DNA damage. It is often found, that cancer cells develop resistance to therapy through enhanced activity of DNA repair functions; this has led to an increased interest in developing drugs that interfere with DNA repair, which could sensitize cancer cells to conventional therapy. This validation qHTS assay pertains to human BLM, which is important in resolving abnormal DNA structures formed during replication or homologous recombination. Shutting down the expression of BLM leads to chromosomal instability and higher radiation sensitivity in cultured cells. The validation assay was a fluorescence quenching based kinetic qHTS for BLM Helicase DNA unwinding. The activity was measured as ATP-dependent separation of a 20-bp DNA duplex extended by 30-nt single-stranded tails (forked duplex). The forked DNA substrate was tagged with rhodamine fluorophore (carboxytetramethyl rhodamine, TAMRA) and BHQ-2 (Black Hole Quencher 2) dark quencher. Strand separation results in an increase in the fluorescence of TAMRA (excitation 525 nm, emission 598 nm). […]
Potency means the concentration at half of the fitted maximal effect.

RecQ-like DNA helicase BLM (Homo sapiens), sequence (P54132 whole entry, looked up): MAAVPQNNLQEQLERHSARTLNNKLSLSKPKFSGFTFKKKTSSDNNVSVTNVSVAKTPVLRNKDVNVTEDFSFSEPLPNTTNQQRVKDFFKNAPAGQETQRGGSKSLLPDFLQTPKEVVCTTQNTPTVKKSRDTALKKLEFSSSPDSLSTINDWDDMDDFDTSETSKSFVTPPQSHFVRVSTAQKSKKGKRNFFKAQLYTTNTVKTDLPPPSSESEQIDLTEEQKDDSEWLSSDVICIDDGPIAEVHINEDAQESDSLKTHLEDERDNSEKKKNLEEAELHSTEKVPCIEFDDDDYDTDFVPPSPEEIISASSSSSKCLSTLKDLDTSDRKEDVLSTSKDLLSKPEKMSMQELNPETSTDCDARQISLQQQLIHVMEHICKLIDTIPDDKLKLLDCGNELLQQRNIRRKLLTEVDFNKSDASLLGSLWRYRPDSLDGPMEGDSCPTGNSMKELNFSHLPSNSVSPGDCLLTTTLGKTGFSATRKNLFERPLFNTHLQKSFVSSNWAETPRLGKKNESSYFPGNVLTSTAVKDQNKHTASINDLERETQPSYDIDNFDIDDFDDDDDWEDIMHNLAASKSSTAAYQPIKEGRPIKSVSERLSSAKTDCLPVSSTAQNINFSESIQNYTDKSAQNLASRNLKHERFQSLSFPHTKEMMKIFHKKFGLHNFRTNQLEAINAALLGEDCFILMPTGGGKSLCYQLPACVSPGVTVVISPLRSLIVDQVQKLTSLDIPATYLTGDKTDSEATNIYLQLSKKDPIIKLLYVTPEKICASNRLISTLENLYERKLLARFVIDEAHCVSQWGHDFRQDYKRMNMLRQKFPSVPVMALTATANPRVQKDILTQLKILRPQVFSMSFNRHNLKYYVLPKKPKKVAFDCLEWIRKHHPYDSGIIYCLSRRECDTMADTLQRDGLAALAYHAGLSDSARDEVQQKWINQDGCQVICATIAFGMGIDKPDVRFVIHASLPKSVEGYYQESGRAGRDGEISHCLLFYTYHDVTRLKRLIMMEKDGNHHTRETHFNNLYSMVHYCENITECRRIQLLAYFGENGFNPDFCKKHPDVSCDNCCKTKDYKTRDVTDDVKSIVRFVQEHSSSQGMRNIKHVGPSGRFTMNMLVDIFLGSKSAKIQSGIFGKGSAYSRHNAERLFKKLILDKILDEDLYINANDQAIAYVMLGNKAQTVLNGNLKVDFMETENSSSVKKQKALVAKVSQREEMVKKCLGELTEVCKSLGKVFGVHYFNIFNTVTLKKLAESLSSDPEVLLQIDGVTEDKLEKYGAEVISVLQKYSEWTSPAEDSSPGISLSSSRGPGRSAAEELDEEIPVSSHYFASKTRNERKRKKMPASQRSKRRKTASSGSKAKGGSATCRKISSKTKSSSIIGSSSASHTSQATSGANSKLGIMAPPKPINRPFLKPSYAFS

## O=C(O)c1cc[c]([Sb](=[O])([OH])[OH])cc1[N+](=O)[O-]
  Potency: 8.57 µM (active)
